# Measured values as given in PubChem BioAssay (NCATS).
# Records with an inconclusive call do not appear. Where a call stands in place of a potency, no number is given. Calls of active or inactive are those of the source. The call rests on the fitted dose curve; in most records, active means well fitted inhibition curve with a large enough effect; inconclusive means small, poorly fitted or top-dose-only effect; inactive means flat fitted curve, though single readings scatter.
# Target: Calcium and integrin-binding protein 1 (Homo sapiens) (UniProt Q99828)
# Test: Primary qHTS for Identification of Calcium Integrin Binding Protein 1 (CIB1) Competitor (AID 1508620);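 further: GST tagged CIB1 binding a fluorescein labelled alphaIIb integrin peptide tracer; top concentration of the series differs between compounds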
# Conditions: CIB1-GST / FITC-alphaIIb peptide fluorescence polarization; series mostly up to 114 µM
# Summary of the method: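 CIB1-GST (1 uM final) and compound incubated 15 min at room temperature before adding FITC-alphaIIb peptide tracer (100 nM final). Competition for binding read by fluorescence polarization (ex 480, em 540) after another 15 min at room temperature.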
# Calcium and integrin-binding protein 1 (Homo sapiens), sequence (Q99828 whole entry, looked up): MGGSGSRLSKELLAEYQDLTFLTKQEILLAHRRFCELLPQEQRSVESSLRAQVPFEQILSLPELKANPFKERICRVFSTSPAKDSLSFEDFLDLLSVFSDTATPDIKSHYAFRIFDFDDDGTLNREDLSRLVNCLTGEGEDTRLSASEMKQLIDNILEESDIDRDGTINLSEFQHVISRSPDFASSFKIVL
row,SMILES,Potency
1,N=c1c2c(ncn1-c1ccccc1)Oc1ccc3ccccc3c1C2c1ccc2c(c1)CCO2 (centres undefined),inactive
2,CCOc1ccc(-c2csc(N3CCC(C(N)=O)CC3)n2)cc1,inactive
3,S=C(NCCCc1cnc[nH]1)NCCCN(Cc1ccc(Cl)c(Cl)c1)c1ccccn1,inactive
4,FC(F)(F)c1cnc(N2CCN(C(=S)Nc3cc(Cl)ccn3)CC2)c(Cl)c1,inactive
5,CC(=O)Nc1sc2c(c1-c1ccc(N(C)C)cc1)CCNC2,inactive
6,S=C(Nc1cc(Cl)ccn1)N1CCN(c2ccc3ccccc3n2)CC1,inactive
7,O=c1c2ccccc2nc2sc(NCc3ccc([S+](=O)([O-])c4ccccc4)cc3)nn12,inactive
8,O=C(CNC(=O)c1ccccc1)OC(Cc1ccccc1)C(=O)Nc1cc(C(F)(F)F)ccc1Cl (centres undefined),inactive
9,Cc1nc(CCNc2ncnc3ccc(-c4ccc5c(c4)OCO5)cc23)cs1,inactive
10,COC(=O)c1ccc(O)c2ncc(NC3CCNCC3)cc12,inactive
11,Cn1c2cc(C=O)sc2c2cnn(Cc3ccccc3F)c(=O)c21,inactive
12,O=C(Nc1cccc2nn(-c3ccc(F)cc3)cc12)c1ccccn1,inactive
13,CC(=O)Nc1sc2c(c1-c1ccc(C#N)cc1)CCNC2,inactive
14,Cc1nc(CCN(C)c2ncnc3ccc(-c4ccc5c(c4)OCO5)cc23)cs1,inactive
15,COC(=O)c1ccc2nc(NC3=NC(c4[nH]ncc4Cl)C4=C(CCCC4=O)N3)oc2c1 (centres undefined),inactive
16,CCOc1cc2c(cc1OCC)CN(C(=O)c1cc3sccc3n1Cc1ccccc1)CC2,inactive
17,Cc1cc(NS(=O)(=O)c2cc3c(cc2F)NC(=O)CC3)ccc1Cl,inactive
18,COc1cccc(C2c3c(ncn(-c4cccnc4)c3=N)Oc3ccc4ccccc4c32)c1 (centres undefined),inactive
19,Cc1noc(C)c1-c1ccc2ncnc(NCc3cc(F)cc(F)c3)c2c1,inactive
20,COc1cc(Cn2ncc3c4sc(C)cc4n(C)c3c2=O)cc(OC)c1,inactive

row,SMILES,Potency
1,O=C(O)Cc1cc(F)c(S(=O)(=O)N2CCN(S(=O)(=O)c3ccc4c(c3)OCCO4)CC2)cc1F,inactive
2,CC(C)(C)OC(=O)NCc1nnc(-c2cc3ccccc3[nH]2)s1,inactive
3,CC(Cc1ccccc1)C(=O)Nc1ccc(Cl)cc1C(=O)O (centres undefined),inactive
4,S=C(Nc1cc(Cl)ccn1)N1CCN(c2ccc(Cl)c(Cl)c2)CC1,inactive
5,CC(=O)c1ccc(-c2csc3ncnc(Sc4nnnn4C)c23)cc1,inactive
6,CC(=O)N1CCc2cc(S(=O)(=O)Nc3ccc(C)c(C)c3)ccc21,inactive
7,O=C(Nc1cccc(-c2nn3c(=O)cc(N4CCNCC4)nc3s2)c1)c1ccon1,inactive
8,CCOc1ccc(C(=O)Oc2ccc(-c3nc4ccccc4[nH]3)cc2)cc1[N+](=O)[O-],inactive
9,O=S(=O)(c1ccc2c(c1)OCCO2)N1CCN(S(=O)(=O)c2ccc3c(c2)OCCO3)CC1,inactive
10,Cc1cc(C)nc(Nc2nnc(N3CCN(c4cccc(C(F)(F)F)c4)CC3)s2)c1,inactive
11,COc1ccc(C2Nc3ccccc3C(=O)N2Cc2ccncc2)cc1COc1c(C)cc(NC(C)=O)cc1C (centres undefined),inactive
12,COc1ccc(C2N(Cc3ccccc3)C(=O)c3ccccc3N2C)cc1COc1ccc(NC(C)=O)cc1 (centres undefined),inactive
13,O=C(Nc1ccccn1)c1sc2ccc([N+](=O)[O-])cc2c1Cl,inactive
14,COc1ccc(CSc2nc3ncc(Br)cc3[nH]2)cc1F,inactive
15,CCCCN(C)C(=O)Cn1nc(-c2ccc(OC)cc2)ccc1=O,inactive
16,Oc1ccc(CNc2ccccc2C(F)(F)F)c2cccnc12,inactive
17,O=C1Nc2c(Cl)cccc2/C1=C\c1cc(Cl)c(O)c(Cl)c1,inactive
18,Cc1nnc(-c2ccccc2)n1CCCn1ccnc1,inactive
19,Cc1ccc(CNc2ccc(N3CCNCC3)cc2)cc1,inactive
